Whole data set: some 4,100 sequences, median “RBNS R-value (6-mer enrichment in protein-bound RNA vs input library)” near 0.96, cut for the highest 2% near 2.4. Shown is part of a subset that was picked to be rich in the highest values.
System: PyIESI-1 RRM domain (Plasmodium yoelii PY17X_0911200 aa 795-956, GST fusion)
Experiment: RBNS R-value (6-mer enrichment in protein-bound RNA vs input library) (ratio); higher = stronger binding preference; the methods of the paper give 50 / 100 / 500 nM protein instead
Experimental: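 RNA Bind-n-Seq: recombinant GST-tagged IESI-1 RRM domain was incubated at room temperature with a random 40-nt in vitro transcribed RNA library at 250, 500 or 1000 nM protein. Bound RNA was pulled down on glutathione beads and sequenced. R-value is the enrichment of each 6-mer in the bound RNA relative to the input library. Each 6-mer sits inside the random 40-mer context, not as an isolated oligo. Values are replicate 1 only.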

Row | Sequence | RBNS R-value (protein concentration: 250 nM) | RBNS R-value (protein concentration: 500 nM) | RBNS R-value (protein concentration: 1000 nM)
1 | GAUUCA | 2.85 | 2.7 | 2.92
2 | AUUGAC | 1.45 | 1.46 | 1.49
3 | AUAUAA | 0.522 | 0.55 | 0.539
4 | GAUAGU | 1.39 | 1.41 | 1.45
5 | CAUGUU | 0.726 | 0.757 | 0.737
6 | GUAGUG | 0.958 | 0.965 | 0.926
7 | GCGUCG | 0.809 | 0.784 | 0.765
8 | AGAUAU | 0.962 | 0.983 | 1
9 | GGGUGU | 0.909 | 0.99 | 0.941
10 | GGAUGC | 1.08 | 1.04 | 1.08
11 | CGUGCU | 0.967 | 0.973 | 0.954
12 | ACAUCG | 0.752 | 0.777 | 0.749
13 | AUUUGA | 2.85 | 2.67 | 2.75
14 | GACCAG | 1.1 | 1.11 | 1.09
15 | GAUGGG | 2.54 | 2.43 | 2.36
16 | UAUGGG | 0.863 | 0.942 | 0.916
17 | UUCUGC | 1.19 | 1.21 | 1.22
18 | AGAUGG | 1.49 | 1.46 | 1.49
19 | UAUGAA | 0.826 | 0.838 | 0.811
20 | GGGCCG | 1 | 1.01 | 0.999
21 | AUGGGA | 1.34 | 1.34 | 1.29
22 | AUGAGA | 1.6 | 1.58 | 1.57
23 | GGUAGU | 0.858 | 0.895 | 0.812

Row | Sequence | RBNS R-value (protein concentration: 250 nM) | RBNS R-value (protein concentration: 500 nM) | RBNS R-value (protein concentration: 1000 nM)
24 | GUGAUC | 1.68 | 1.71 | 1.81
25 | AAUGGU | 0.878 | 0.894 | 0.881
26 | UGAUGG | 5.96 | 5.24 | 5.21
27 | AAUGGG | 1.06 | 1.06 | 1.03
28 | CAAGGC | 0.956 | 0.935 | 0.949
29 | GAUGAA | 4.07 | 3.66 | 3.68
30 | CGAUGG | 2.05 | 1.98 | 2
31 | UUUUGC | 1.25 | 1.28 | 1.3
32 | GGUUCG | 0.887 | 0.904 | 0.88
33 | AGUCCU | 0.811 | 0.839 | 0.826
34 | UUGUUA | 0.717 | 0.765 | 0.738
35 | UUUGUU | 0.893 | 0.907 | 0.907
36 | AGAUGA | 2.69 | 2.61 | 2.72
37 | UAGGAG | 0.934 | 0.936 | 0.887
38 | GGAGCG | 1.01 | 1.01 | 0.994
39 | CACGAU | 1.8 | 1.82 | 1.95
40 | CUGCAU | 0.892 | 0.929 | 0.917
41 | CACCUG | 1.72 | 1.67 | 1.73
42 | AAUGUU | 0.8 | 0.836 | 0.819
43 | AAUUGU | 0.811 | 0.836 | 0.821
44 | CAGAUU | 1.53 | 1.52 | 1.61
45 | ACUGAU | 4.56 | 4.17 | 4.36
46 | AUGAUC | 2.74 | 2.71 | 2.97

— the supplement of paper PMC13392028
